# Bioassay records deposited in PubChem BioAssay by National Center for Advancing Translational Sciences (NCATS).
# ATXN2 expr inh: Primary qHTS for Inhibitors of ATXN expression; actives 0.72% (n = 360,000); Potency, µM (doses to about 57 µM), without a hit: at the top dose activity change, negative = inhibition, hits mostly inhibitors; AID 1745845, 2022; HEK-293 ATXN2-luciferase reporter, luminescence, 24 h; further: on the % scale 0 is the no-effect control and ±100 the full control effect; nearly all actives have a fitted effect of over 55% in size
#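 qHTS (up to 57 uM final) was run with 24 h compound exposure of reporter cells at 37 °C. Each well was multiplexed: SteadyGlo luminescence measured ATXN2-luciferase expression after a fluorogenic Gly-Phe-AFC viability readout (25 uM final).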
# TGFb SMAD3 inh: qHTS for Inhibitors of TGF-b. actives 1.2% (n = 410,000). HepG2 CAGA-GFP TGF-b/SMAD3 reporter, GFP fluorescence, 18 h; TGF-beta stimulated, 500 pg/mL final. Potency, µM (series often up to 46.1 µM), without a hit: at the highest dose activity, negative = inhibition, usual class: inhibitors. AID 588855, 2011; further: on the % scale 0 is the no-effect control and ±100 the full control effect; nearly all actives have a fitted effect of over 65% in size
#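 Cell-based qHTS in HEPG2 carrying a CAGA-GFP Smad reporter; compounds added before 500 pg/mL final TGF-beta, 18 h incubation at 37 degrees C, GFP fluorescence quantified per cell by imaging cytometry.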
# A549 tox: Nrf2 qHTS screen for inhibitors: counterscreen for cytotoxicity | A549 ARE-Fluc cells, CellTiter-Fluor viability, 18-24 h | Potency, µM (series often up to 46 µM), without a hit: at the top dose activity change, negative = cytotoxicity, most hits filed as inhibitors | actives 0.16% (n = 390,000) | AID 504648, 2011; further: on the % scale 0 is the no-effect control and ±100 the full control effect
#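 A549 ARE-Fluc cells in 5% FBS OPTI-MEM, 5000 cells/well, rested 2 h then exposed to compounds in concentration-response for 18-24 h at 37 °C. Viability by CellTiter-Fluor fluorescence (Ex 405/Em 525) after 30 min; luciferase luminescence (BugLite, 15 min, RT) read afterwards.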
# Nrf2 inh: Nrf2 qHTS screen for inhibitors; A549 ARE-Fluc reporter, luciferase luminescence, 18-24 h; Potency, µM (highest dose often 46 µM), inactives show at the highest dose activity change, negative = inhibition, usual class: inhibitors; actives 2.1% (n = 360,000); AID 504444, 2011; further: on the % scale 0 is the no-effect control and ±100 the full control effect; nearly all actives have a fitted effect of over 60% in size
#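 Cells were seeded and rested 2 h, then exposed to compounds for 18-24 h. CellTiter-Fluor was read first as a viability measure. BugLite was added 15 min before the final luminescent read of ARE-luciferase activity in A549 cells.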
# ATXN viability: Viability Counterscreen for Primary qHTS for Inhibitors of ATXN expression. actives 0.49% (n = 400,000). Potency, µM (doses to about 56.7 µM), actives largely listed as cytotoxic. S2 cells (HEK-293 line with an ATXN2-luciferase reporter) viability, CellTiter-Fluor protease fluorescence, 24 h. AID 651635, 2014; further: nearly all actives have a fitted effect of over 40% in size
# HepG2 tox: qHTS for Inhibitors of TGF-b: Cytotox Counterscreen | HepG2 CAGA-GFP viability, ATP luminescence, 18 h | Potency, µM (top dose mostly 46.1 µM), without a hit: at the highest dose activity change, negative = cytotoxicity, hits mostly cytotoxic | actives 0.76% (n = 410,000) | AID 588856, 2011
#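 HepG2 CAGA-GFP cells (1000/well, DMEM with 1% FBS) received compound, then TGF-beta at 500 pg/mL final, and were incubated 18 hours at 37 degrees C. Viability was read by CellTiter-Glo luminescence. Media-only wells were set as complete cell-killing and DMSO as no toxicity.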
# Active calls of the source: *; i = inactive; ? = inconclusive; . = no result given; [ ] = another dose, or the depositor's remark. The list is not random: actives were taken first. Their share in the collection is about 3.8%. The call rests on the fitted dose curve; in most records, active means well fitted curve in the direction sought with a large enough effect; inconclusive means small, poorly fitted or top-dose-only effect, or another doubt; inactive means no such curve, though single readings can be large; an effect the other way counts as inactive or inconclusive. Potency means the concentration at half of the fitted maximal effect.
SMILES,ATXN2 expr inh,TGFb SMAD3 inh,A549 tox,Nrf2 inh,ATXN viability,HepG2 tox
CC(=O)Nc1ccc2c(c1)Cc1cc(N3C(=O)C=CC3=O)ccc1-2,?,15.8µM*,-5.3%,-9.1%,?,-71.7%
CC(=O)c1ccc(OCCNS(=O)(=O)c2ccc(-n3cnnn3)c(C)c2)cc1,-5.5%,-2.9%,-7.6%,5.8µM*,i,-10.6%
COc1cc2c(Oc3ccc(NC(=O)C4(C(=O)Nc5ccc(F)cc5)CC4)cc3F)ccnc2cc1OCCCN1CCOCC1,27.3µM*,.,.,.,.,.
c1ccc(N/N=C2\CCCc3ccccc32)nc1,-30.9%,0.0%,4.4%,1.2%,i,-19.3%
O=C(NCC1CCN(c2ccc(S(=O)(=O)N3CCOCC3)cc2)CC1)Nc1ccccc1,-15.3%,-24.7%,-15.7%,14.6µM*,i,-16.4%
O=C1CCC(C(=O)Nc2cccc(S(=O)(=O)Nc3ccccc3F)c2)=NN1,4.7%,11.9%,2.1%,25.9µM*,i,0.0%
CC1(C)CC(=O)C2=C(C1)NC1=C(C(=O)c3ccccc31)C2c1ccccc1 (stereo unspecified),3.1%,-13.7%,?,-20.6%,?,-8.5%
Cc1ccc(C)c(-n2sc3ccc(F)cc3c2=O)c1,?,10µM*,5.2%,-23.2%,?,-52.6%
N#C/C(=N\Nc1ccccc1Cl)C(=O)c1ccccc1,4.6%,?,?,?,?,-15.8%
Cc1cc(C)c(C)c(S(=O)(=O)N2CCC(C(=O)N3CCN(c4ccc(F)cc4)CC3)CC2)c1C,-11.2%,-16.1%,2.9%,?,i,-18.9%
Brc1cc(Br)c[n+](CCc2ccccc2)c1,.,2.2%,.,.,.,6.5%
CCCCOc1ccc(C(=O)NNC(=S)NC(=O)CC)cc1,25.1µM*,-13.2%,-18.1%,?,?,-1.3%
Cc1cccc(-n2c(SCC(=O)N3CC(=O)Nc4ccccc43)nc3ccccc3c2=O)c1C,.,-15.5%,-29.3%,23.1µM*,?,-16.2%
COc1ccc(-c2c3c(cc(C)[n+]2[O-])oc2ccc(OC)cc23)cc1,-29.0%,-17.0%,?,?,?,-11.6%
O=C(NCc1c(F)cccc1F)c1cc(COc2c(F)cccc2F)on1,34.0%,-8.4%,17.9%,?,i,-19.4%
CCCC(O)(c1ccc(Cl)cc1)C(CN1CCOCC1)c1ccc(Cl)cc1 (stereo unspecified),-30.5%,?,-11.5%,18.4µM*,i,-54.5%
O=C(COC(=O)C12CC3CC(CC(O)(C3)C1)C2)NCc1ccco1,.,2.7%,-0.5%,21.5%,.,1.0%
CCc1ccc(/C=C/c2c([N+](=O)[O-])c(=O)n(C)c(=O)n2C)cc1,-11.7%,-24.5%,?,13µM*,i,-14.0%
CCc1noc(C)c1C(=O)Oc1ccc(N(C)S(=O)(=O)c2ccccc2)cc1,-11.2%,-3.4%,-9.4%,16.4µM*,i,0.0%
COc1ccc(C2CC(c3cccs3)=NN2C(=O)c2ccccc2)cc1OC (stereo unspecified),-10.1%,14.5%,?,?,?,-17.2%
CCOc1ccccc1NC(=O)Cn1nc(N2CCN(c3ccccc3)CC2)ccc1=O,-37.8%,-29.5%,5.1%,?,i,-4.2%
Cn1nc(C(=O)N2CCCC2)c2ccccc2c1=O,0.5%,?,-3.9%,10.6%,i,-5.7%
Cc1onc(-c2ccccc2)c1C(=O)OCC(=O)Nc1ccc(OC(F)(F)F)cc1,?,12.6µM*,-8.3%,23.1µM*,i,-35.8%
COc1ccc(C(=O)c2sc3nc(C)cc(-c4cccs4)c3c2N)cc1OC,-28.2%,-8.1%,3.7%,10.3µM*,.,-29.3%
O[C@@](CCN1CCCCC1)(c1ccccc1)C1CCCCC1,.,.,.,.,i,.
SMILES,ATXN2 expr inh,TGFb SMAD3 inh,A549 tox,Nrf2 inh,ATXN viability,HepG2 tox
C=C(C)COc1ccc(-c2nc(N)ncc2-c2ccc(Br)cc2)c(O)c1,-8.4%,15.8µM*,5.8%,?,i,-105.3%
CC(C)N(C(=O)[C@H]1CC(CC(=O)NCC23CC4CC(CC(C4)C2)C3)C(=O)N2CCc3c([nH]c4ccccc34)[C@]12C)C(C)C (stereo partly specified),?,0.2%,?,25.9µM*,?,-5.2%
Cc1nn(CC(=O)N2CCN(c3ccccn3)CC2)c(=O)c2cc3sccc3n12,.,3.5%,?,29.1µM*,i,2.6%
O=c1c2ccccc2nc(/C=C/c2cc(Br)ccc2O)n1CCO,.,?,7.0%,10.9%,i,12.6µM*
Cc1noc(C)c1CSc1nc2ccccc2nc1NS(=O)(=O)c1ccc(Cl)cc1,-25.7%,7.94µM*,?,9.2µM*,i,-45.9%
Cc1cnc(C(=O)OCC(=O)N2CC(C)CC(C)C2)cn1 (stereo unspecified),4.9%,11.6%,-0.5%,10.6%,i,6.8%
Cc1cccc(NC(=O)Cn2cc(C(=O)c3ccco3)c3ccccc32)c1C,0.0%,?,-22.4%,20.6µM*,?,-29.0%
COc1ccccc1-c1cn[nH]c1-c1ccc(OCc2ccccc2F)cc1O,?,?,-4.7%,-4.1%,?,22.4µM*
C/C(=N\Nc1nc(C)cc(-c2ccccc2)n1)c1ccc(F)cc1,.,?,23.1%,?,i,-29.2%
Nc1nc(N)c(-c2cccc(C(F)(F)F)c2)c(Cc2cccc(C(F)(F)F)c2)n1,?,?,1.5%,14.6µM*,i,8.91µM*
Cc1cc(C)c(NC(=O)CNC(=O)COC(=O)/C=C/c2cccs2)c(C)c1,-2.5%,0.9%,12.6%,19.7%,i,8.6%
COc1cnc(SC)nc1Nc1ccc(C#N)cc1,.,2.5%,0.9%,-28.5%,?,-0.9%
CCC(C)[C@H](NC(=O)N1CCN(c2cccc(C(F)(F)F)c2)CC1)C(=O)OC (stereo partly specified),-15.2%,-6.9%,-9.6%,18.4µM*,i,-24.5%
Cc1ccc(/C(=N\O)c2oc3c(C)c4oc(=O)cc(C)c4cc3c2C)cc1,?,?,?,23.1µM*,?,-17.6%
CCN(CC)c1ccc(C=C2SC(=S)NC2=O)cc1,33.4%,134.3%,?,-2.1%,?,-8.8%
